Assay results as given in PubChem BioAssay (Tox21).
Where “and” joins values, the source holds several entries; their conditions need not be identical. Identical values can stand only once. More than one record can exist for a structure, and the calls need not agree. Calls of active or inactive are those of the source. Unless noted, calls come from the whole dose curve; as a rule, active = well fitted curve in the direction sought with a large enough effect in the repeat runs; inconclusive = weak or mixed curves; inactive = no such curve, though single readings can be large; an effect the other way counts as inactive or inconclusive.

Columns and labels:
[1] = qHTS assay to identify small molecule antagonists of the thyroid receptor (TR) signaling pathway - cell viability counter screen (AID 743064); note: nearly all actives have a fitted effect of over 50% in size; note: potency is the fitted concentration of half-maximal effect
In short: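 Compounds were tested on GH3.TRE-Luc cells in the presence of T3 at 1 nM final. Following 23.5 h at 37 °C, cell viability was quantified by CellTiter-Fluor.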

[2] = qHTS assay to identify small molecule antagonists of the thyroid receptor (TR) signaling pathway (AID 743065); note: nearly all actives have a fitted effect of over 55% in size; note: potency is the fitted concentration of half-maximal effect
In short: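 Antagonism measured as loss of luciferase signal in GH3 cells stably carrying a TRE-luciferase reporter, co-treated with compound and T3 (1 nM final) for 23.5 h at 37 C. Viability was read in the same well by CellTiter-Fluor.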

[3] = system: thyroid hormone receptor (rat, GH3 cells); assay: qHTS assay to identify small molecule agonists of the thyroid receptor (TR) signaling pathway (AID 743066; calls by dose curve; note: potency is the fitted concentration of half-maximal effect)
[4] = target: Estrogen receptor (Homo sapiens) (UniProt P03372); assay: qHTS assay to identify small molecule antagonists of the estrogen receptor alpha (ER-alpha) signaling pathway (AID 743069; active = well fitted curve in the direction sought with a large enough effect in the signal ratio in the repeat runs, not every such curve was filed as active; inconclusive = weak or mixed curves, or effect the other way; inactive = no such curve, though single readings can be large or run the other way; the % refers to the signal ratio)
Sequence of Estrogen receptor (Homo sapiens) (P03372 whole entry, looked up): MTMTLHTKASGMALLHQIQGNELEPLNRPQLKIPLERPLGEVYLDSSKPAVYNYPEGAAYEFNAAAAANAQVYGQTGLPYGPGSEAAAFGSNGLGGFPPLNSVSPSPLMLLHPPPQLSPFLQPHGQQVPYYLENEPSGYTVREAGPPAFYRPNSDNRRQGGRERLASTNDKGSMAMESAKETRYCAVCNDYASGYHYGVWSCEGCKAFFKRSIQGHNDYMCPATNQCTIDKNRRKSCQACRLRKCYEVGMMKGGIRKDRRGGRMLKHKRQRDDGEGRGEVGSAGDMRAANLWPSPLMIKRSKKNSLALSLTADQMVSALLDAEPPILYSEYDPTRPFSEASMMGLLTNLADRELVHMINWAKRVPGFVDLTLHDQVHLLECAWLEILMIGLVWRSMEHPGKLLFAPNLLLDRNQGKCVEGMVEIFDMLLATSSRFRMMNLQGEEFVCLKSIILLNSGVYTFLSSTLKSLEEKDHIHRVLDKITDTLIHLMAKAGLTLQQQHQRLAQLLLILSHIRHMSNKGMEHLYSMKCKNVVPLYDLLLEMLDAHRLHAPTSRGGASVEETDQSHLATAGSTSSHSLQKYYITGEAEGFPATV
In short: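 Compound effects are measured against 17beta-estradiol stimulation in HEK293 cells with a UAS-controlled beta-lactamase reporter for ER-alpha. Exposure lasts 18 hr at 37C; LiveBLAzer B/G FRET substrate follows for 2 hr at room temperature.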

[5] = target: Estrogen receptor (Homo sapiens) (UniProt P03372); assay: qHTS assay to identify small molecule agonists of the estrogen receptor alpha (ER-alpha) signaling pathway (AID 743075; calls by dose curve; note: potency is the fitted concentration of half-maximal effect)
[6] = target: Estrogen receptor (Homo sapiens) (UniProt P03372); assay: qHTS assay to identify small molecule agonists of the estrogen receptor alpha (ER-alpha) signaling pathway using the BG1 cell line (AID 743079); conditions: BG1Luc4E2 cells, ERE-luciferase agonist, 22 h; activation: at 70.3 µM (top of the series) unless noted; note: nearly all actives have a fitted effect of over 20% in size; note: potency is the fitted concentration of half-maximal effect
[7] = qHTS assay to identify small molecule antagonists of the estrogen receptor alpha (ER-alpha) signaling pathway using the BG1 cell line - cell viability counter screen (AID 743081);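 note: compound given together with 17beta-estradiol as the ER stimulus; nearly all actives have a fitted effect of over 45% in size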; note: potency is the fitted concentration of half-maximal effect
Aromatase (Homo sapiens) = Aromatase (Homo sapiens) (UniProt P11511); assay: qHTS assay to identify aromatase inhibitors (AID 743083); note: nearly all actives have a fitted effect of over 55% in size; note: potency is the fitted concentration of half-maximal effect
Sequence of Aromatase (Homo sapiens) (P11511 whole entry, looked up): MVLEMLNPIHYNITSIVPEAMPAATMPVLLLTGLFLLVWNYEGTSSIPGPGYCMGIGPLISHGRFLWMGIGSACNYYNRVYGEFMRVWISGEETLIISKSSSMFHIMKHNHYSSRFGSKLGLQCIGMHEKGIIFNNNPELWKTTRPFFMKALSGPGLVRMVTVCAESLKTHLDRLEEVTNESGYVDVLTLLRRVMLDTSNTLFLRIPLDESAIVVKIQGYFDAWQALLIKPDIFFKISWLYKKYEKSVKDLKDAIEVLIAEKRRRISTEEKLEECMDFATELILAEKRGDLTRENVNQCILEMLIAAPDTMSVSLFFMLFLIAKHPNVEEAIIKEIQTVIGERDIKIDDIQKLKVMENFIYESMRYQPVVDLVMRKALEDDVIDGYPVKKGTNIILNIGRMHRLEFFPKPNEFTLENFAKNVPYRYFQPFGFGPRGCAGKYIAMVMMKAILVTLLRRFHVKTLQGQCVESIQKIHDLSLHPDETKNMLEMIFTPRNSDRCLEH

[8] = qHTS assay to identify aromatase inhibitors - cell viability counter screen (AID 743084);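 note: cells stimulated with testosterone during compound exposure; nearly all actives have a fitted effect of over 55% in size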; note: potency is the fitted concentration of half-maximal effect
[9] = target: Aryl hydrocarbon receptor (Homo sapiens) (UniProt P35869); assay: qHTS assay to identify small molecule that activate the aryl hydrocarbon receptor (AhR) signaling pathway (AID 743085); note: nearly all actives have a fitted effect of over 15% in size; note: potency is the fitted concentration of half-maximal effect;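 for activation: HG2L7.5c1 human HepG2 liver cells with stably integrated DRE-driven firefly reporter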
Sequence of Aryl hydrocarbon receptor (Homo sapiens) (P35869 whole entry, looked up): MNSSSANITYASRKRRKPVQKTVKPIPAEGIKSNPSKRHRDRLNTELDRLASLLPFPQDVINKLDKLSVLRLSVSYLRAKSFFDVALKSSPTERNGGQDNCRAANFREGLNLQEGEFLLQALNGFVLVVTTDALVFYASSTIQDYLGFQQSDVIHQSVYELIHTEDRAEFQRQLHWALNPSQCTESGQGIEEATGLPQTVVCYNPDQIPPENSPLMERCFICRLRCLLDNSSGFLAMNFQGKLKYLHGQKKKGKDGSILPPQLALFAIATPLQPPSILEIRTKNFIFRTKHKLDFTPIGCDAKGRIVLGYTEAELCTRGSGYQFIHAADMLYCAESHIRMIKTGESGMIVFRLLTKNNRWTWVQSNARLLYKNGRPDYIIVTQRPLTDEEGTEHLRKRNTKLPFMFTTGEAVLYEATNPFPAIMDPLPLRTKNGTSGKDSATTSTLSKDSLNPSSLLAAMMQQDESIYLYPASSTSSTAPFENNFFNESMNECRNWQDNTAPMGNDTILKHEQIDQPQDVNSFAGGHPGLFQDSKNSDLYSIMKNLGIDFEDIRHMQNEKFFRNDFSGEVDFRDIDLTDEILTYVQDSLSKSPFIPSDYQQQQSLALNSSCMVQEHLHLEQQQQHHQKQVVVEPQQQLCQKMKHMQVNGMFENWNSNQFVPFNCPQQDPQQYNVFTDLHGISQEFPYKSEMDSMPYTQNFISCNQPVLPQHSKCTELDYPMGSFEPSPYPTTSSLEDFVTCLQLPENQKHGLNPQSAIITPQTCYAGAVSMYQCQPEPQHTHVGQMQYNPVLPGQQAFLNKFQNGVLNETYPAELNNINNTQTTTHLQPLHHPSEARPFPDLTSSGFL
In short: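 24 h compound exposure, 37C, HepG2-derived HG2L7.5c1 cells with DRE-responsive luciferase. Readouts: fluorescence viability, then luminescence at room temperature after 30 min.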

[10] = target: Peroxisome proliferator-activated receptor gamma (Homo sapiens) (UniProt P37231); assay: qHTS assay to identify small molecule agonists of the peroxisome proliferator-activated receptor gamma (PPARg) signaling pathway (AID 743094; active = well fitted activation curve with a large enough effect in the signal ratio in the repeat runs, not every such curve was filed as active; inconclusive = weak or mixed curves, or effect the other way; inactive = no such curve, though single readings can be large or run the other way; the % refers to the signal ratio)
Sequence of Peroxisome proliferator-activated receptor gamma (Homo sapiens) (P37231 whole entry, looked up): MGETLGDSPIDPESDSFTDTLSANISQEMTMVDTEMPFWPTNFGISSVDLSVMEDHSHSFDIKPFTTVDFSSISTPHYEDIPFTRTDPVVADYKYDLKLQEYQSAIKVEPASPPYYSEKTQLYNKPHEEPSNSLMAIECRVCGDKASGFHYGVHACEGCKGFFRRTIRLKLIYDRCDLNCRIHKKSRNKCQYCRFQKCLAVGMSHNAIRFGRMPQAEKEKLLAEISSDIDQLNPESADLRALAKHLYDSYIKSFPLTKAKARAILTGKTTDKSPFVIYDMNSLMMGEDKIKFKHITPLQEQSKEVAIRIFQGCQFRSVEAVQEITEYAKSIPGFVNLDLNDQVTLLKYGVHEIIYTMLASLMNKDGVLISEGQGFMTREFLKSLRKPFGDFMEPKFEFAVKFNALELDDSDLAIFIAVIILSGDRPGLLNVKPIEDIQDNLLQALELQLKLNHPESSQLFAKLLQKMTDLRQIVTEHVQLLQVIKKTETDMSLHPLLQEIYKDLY
In short: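 Beta-lactamase FRET fluorescence was the read-out after a 1 h room-temperature substrate step, following 17 h compound treatment at 37C of HEK293H cells expressing a UAS-driven bla reporter responsive to PPARg.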

[11] = qHTS assay to identify small molecule antagonists of the peroxisome proliferator-activated receptor gamma (PPARg) signaling pathway - cell viability counter screen (AID 743194); conditions: Potency: co-treated with 50 nM rosiglitazone unless noted; note: nearly all actives have a fitted effect of over 55% in size; note: potency is the fitted concentration of half-maximal effect
In short: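 Viability was measured as CellTiter-Glo luminescence in GeneBLAzer PPARg UAS-bla HEK293H cells. These cells had been exposed 17 h at 37 C to compounds together with rosiglitazone at 50 nM final, with the beta-lactamase readout taken in the same wells.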

[12] = qHTS assay for small molecule agonists of the antioxidant response element (ARE) signaling pathway (AID 743202; active = well fitted activation curve with a large enough effect in the signal ratio in the repeat runs, not every such curve was filed as active; inconclusive = weak or mixed curves, or effect the other way; inactive = no such curve, though single readings can be large or run the other way; the % refers to the signal ratio; note: potency is the fitted concentration of half-maximal effect)
In short: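 An ARE-responsive beta-lactamase gene stably integrated in HepG2 cells serves as reporter. After 5 h plating and 16 h compound incubation at 37 C, fluorescence of the B/G FRET substrate was measured.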

[13] = qHTS assay for small molecule agonists of the antioxidant response element (ARE) signaling pathway - cell viability counter screen (AID 743203; calls by dose curve; note: nearly all actives have a fitted effect of over 55% in size; note: potency is the fitted concentration of half-maximal effect)
In short: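 HepG2 cells carrying ARE-driven beta-lactamase; 2,000 cells/well; 5 hrs plating; compound pinned from DMSO; 16 hrs 37C/5% CO2; CellTiter-Glo added; 30 min RT; luminescence.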

[14] = qHTS assay for small molecule activators of the heat shock response signaling pathway - cell viability counter screen (AID 743209); note: nearly all actives have a fitted effect of over 50% in size; note: potency is the fitted concentration of half-maximal effect
In short: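 Luminescence from CellTiter-Glo, added after the beta-lactamase FRET read, gave the viability signal. Cells were HSE-bla HeLa treated with DMSO-dissolved compounds for 5 h at 37 C following overnight plating.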

[15] = qHTS assay for small molecule activators of the heat shock response signaling pathway (AID 743210; active = well fitted activation curve with a large enough effect in the signal ratio in the repeat runs, with a control signal flat, not every such curve was filed as active; inconclusive = weak or mixed curves; the % refers to the signal ratio;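 note: HeLa cells with beta-lactamase reporter driven by heat shock elements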)
In short: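 In HSE-bla HeLa cells, 5 h compound incubation (37 C) precedes addition of LiveBLAzer B/G substrate; after 2.5 h at room temperature, fluorescence intensity indicates reporter induction.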

[16] = qHTS assay to identify small molecule antagonists of the estrogen receptor alpha (ER-alpha) signaling pathway - cell viability counter screen (AID 743074; calls by dose curve;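 note: HEK293 cells carrying ER-alpha-UAS-bla reporter stimulated with 17beta-estradiol; nearly all actives have a fitted effect of over 45% in size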; note: potency is the fitted concentration of half-maximal effect)
[17] = target: Peroxisome proliferator-activated receptor gamma (Homo sapiens) (UniProt P37231); assay: qHTS assay to identify small molecule antagonists of the peroxisome proliferator-activated receptor gamma (PPARg) signaling pathway (AID 743191; calls by dose curve; note: nearly all actives have a fitted effect of over 30% in size)
In short: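 Beta-lactamase reporter under UAS control in HEK293H PPARg-bla cells; compound treatment 17 h at 37C. Read-out: fluorescence intensity after 1 h room-temperature incubation with LiveBLAzer B/G FRET substrate.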

[18] = qHTS assay to identify small molecule antagonists of the estrogen receptor alpha (ER-alpha) signaling pathway using the BG1 cell line (AID 743080; calls by dose curve;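 note: BG1 cells stimulated with 17beta-estradiol alongside compound; nearly all actives have a fitted effect of over 25% in size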; note: potency is the fitted concentration of half-maximal effect)
In short: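 Luciferase inhibition measured with ONE-Glo after 30 min at RT in BG1Luc4E2 cells given test compounds and 17beta-estradiol for 21.5 h at 37 C; CellTiter-Fluor viability read in the same wells beforehand.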

[19] = qHTS assay to identify small molecule that activate the aryl hydrocarbon receptor (AhR) signaling pathway - cell viability counter screen (AID 743086); note: nearly all actives have a fitted effect of over 45% in size; note: potency is the fitted concentration of half-maximal effect
In short: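 Cytotoxicity counter screen: CellTiter-Fluor signal (30 min, 37 C) in 4000 HepG2 cells/well carrying the DRE-luciferase reporter, following 24 h compound exposure at 37 C.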

Measured: Potency

Nc1ccc2ccccc2c1
active: [9] 20.9 µM and 27.3 µM
not listed: [16] | [17] | [18] | [19]
inactive: all other assays above

O=S(=O)(O)C(F)(F)C(F)(F)C(F)(F)C(F)(F)C(F)(F)C(F)(F)C(F)(F)C(F)(F)F
active: [1] 47.2 µM | [2] 51.9 µM and 61.1 µM | [13] 27.3 µM
not listed: [4] | [5] | [6] | [15] | [18] | [19]
inactive: all other assays above

O=C1C(Cl)=C(Cl)C(=O)c2ccccc21
active: [1] 30.7 µM and 5.45 µM | [2] 3.07 µM and 3.44 µM | [16] 43.8 µM and 54.9 µM | [18] 30.7 µM and 54.5 µM | Aromatase (Homo sapiens) 2.18 µM and 3.86 µM | [8] 4.34 µM and 27.3 µM | [9] 17.3 µM and 10.9 µM | [11] 39 µM and 11 µM | [13] 68.8 µM and 21.7 µM | [14] 27.6 µM and 12.3 µM
inactive: [3] | [7]

CCNc1nc(Cl)nc(NC(C)(C)C#N)n1
not listed: [4] | [5] | [6] | [15] | [17] | [18]
inactive: all other assays above

Brc1ccc(Br)cc1
not listed: [4] | [5] | [6] | [15] | [18]
inactive: all other assays above

Clc1ccccc1-c1nnc(-c2ccccc2Cl)nn1
active: [6] 27.1 µM and 43.1 µM
not listed: [4] | [18]
inactive: all other assays above

C[C@]12CC[C@H]3[C@@H](CCC4=CC(=O)CC[C@@H]43)[C@@H]1CC[C@@H]2O
active: [2] 21.1 µM and 13.3 µM and 30.4 µM | [5] 1.34 µM [inconclusive] and 268 nM [inconclusive] and 243 nM [inconclusive] | [6] 106 nM and 59.6 nM and 108 nM | [12] 34.1 µM
not listed: [4] | [17]
inactive: all other assays above

COP(=O)(NC(C)=O)SC (configuration not stated)
not listed: [4] | [5] | [6] | [18]
inactive: all other assays above

Cn1c(-c2ccccc2)cc(-c2ccccc2)[n+]1C
active: [18] 30.6 µM | Aromatase (Homo sapiens) 54.4 µM and 54.5 µM
not listed: [6] | [12] | [15] | [16] | [17]
inactive: all other assays above

Nc1ncn[nH]1
not listed: [4] | [5] | [6] | [18]
inactive: all other assays above

CC(C)(c1ccccc1)c1ccc(O)c(C(C)(C)c2ccccc2)c1
active: [1] 13.6 µM and 12.2 µM | [2] 15.2 µM and 13.7 µM | [3] 1.52 µM | [16] 54.9 µM | Aromatase (Homo sapiens) 60.6 µM | [8] 48.1 µM | [11] 15.3 µM and 19.5 µM | [13] 54 µM and 21.7 µM | [14] 48.5 µM and 24.5 µM
inactive: [4] | [9] | [19]
60.6 µM (active) and inactive: [7]

CCNCC
not listed: [4] | [5] | [6] | [17] | [18] | [19]
inactive: all other assays above

CCOP(=S)(OCC)OP(=S)(OCC)OCC
not listed: [4] | [5] | [6] | [17] | [18] | [19]
inactive: all other assays above

NC(=O)CN1CCCC1=O
not listed: [4] | [5] | [6] | [17] | [18]
inactive: all other assays above

COC(=O)Nc1nc2ccccc2[nH]1
active: [1] 12.2 µM | [2] 5.45 µM and 7.7 µM | [9] 24.3 µM
not listed: [4] | [5] | [6] | [11] | [17] | [18]
inactive: all other assays above

C=CC(=O)OCC(CC)(COC(=O)C=C)COC(=O)C=C
active: [1] 4.99 µM and 6.86 µM | [2] 3.15 µM and 4.33 µM | [16] 56.4 µM and 54.9 µM | [5] 22.5 µM [inconclusive] and 9.77 µM [inconclusive] | [7] 79 µM and 54.5 µM | Aromatase (Homo sapiens) 4.99 µM and 6.86 µM | [8] 6.28 µM and 6.86 µM | [19] 31.5 µM and 27.3 µM | [11] 28.3 µM and 9.77 µM | [14] 3.56 µM and 1.55 µM
inactive and 61.1 µM (active): [13]
inactive: [3] | [9]
